Measurements published in PubChem BioAssay AID1259418 (Broad Institute, 2018).
About 840 (25%) of roughly 3,400 compounds were called active. Not shown: some 11% with an inconclusive outcome. The list is a sample of the results. Measured potencies and affinities stand elsewhere. Unmarked numbers belong to inactive results.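 How the source made its calls: active means fitted half-maximal concentration of signal decrease at or below twice the sample's top tested concentration; inconclusive means flat curve between -70 and -30 percent, or poor fit; inactive means flat within 30 percent, signal rise, or potency above limit.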

Test: inhibitors of Toxoplasma growth in IFN-γ-primed HeLa – cell-based, ME49Luc, luciferase, 72 h, dose response (AID 1259418)
Details: T. gondii ME49Luc in IFN-y HeLa, stronger effect = lower value, -100% = high-dose IFN-γ control wells; at 19.5 µM unless noted

Row | Structure (SMILES) | max activity
1 | O=C(CCC1N=C2c3ccccc3N=C(SCc3ccccc3Cl)N2C1=O)NCc1ccco1 (centres undefined) | 35.4% [at 10 µM]
2 | CCOC(=O)c1ccc(NC(=O)Nc2ccc(-c3nc(-c4ccc(C)cc4C)co3)cc2)cc1 | 15.1% [at 0.16 µM]
3 | CCOc1ccc(NC(=O)Nc2ccc(-c3nc(-c4ccccc4)co3)cc2)cc1 | 55.1%
4 | COc1ccc2c(c1)NC1(CCN(C(=O)c3ccc(Br)o3)CC1)c1cccn1-2 | 8.21% [at 0.35 µM]
5 | CC(C)(C)NC1=NCCNC12CCN(S(=O)(=O)c1ccc3c(c1)CCCC3)CC2 | -19.2% [at 0.35 µM]
6 | COc1ccc(NC(=O)Nc2ccc(-c3nc(-c4ccccc4)co3)cc2)c(OC)c1 | 53.6% [at 10 µM]
7 | O=C(CC(F)(F)F)N1C[C@@H]2[C@H](c3ccccc31)[C@H](CO)N2CC1CCOCC1 | 54.6%
8 | Cc1oc(-c2ccccc2Cl)nc1Cn1c(=O)c2cccnc2n(-c2ccccc2)c1=O | 6.15% [at 5 µM]
9 | O=C(CCC1Nc2c3ccccc3nc(=S)n2C1=O)N1CCN(c2ccccc2F)CC1 (centres undefined) | 35.9%
10 | O=C(CC1Nc2c3ccccc3nc(=S)n2C1=O)N1CCN(c2cccc(C(F)(F)F)c2)CC1 (centres undefined) | 105%
11 | COc1ccccc1CNC(=O)CCC1Nc2c3ccccc3nc(=S)n2C1=O (centres undefined) | 15% [at 2.6 µM]
12 | Cc1ccc(C)c(N2CCN(C(=O)CC3Nc4c5ccccc5nc(=S)n4C3=O)CC2)c1 (centres undefined) | 190% [at 10 µM]
13 | COc1cccc(N2CCN(C(=O)CC3Nc4c5ccccc5nc(=S)n4C3=O)CC2)c1 (centres undefined) | 50.6%
14 | Cc1ccc(Cl)cc1N1CCN(C(=O)CC2Nc3c4ccccc4nc(=S)n3C2=O)CC1 (centres undefined) | 25.8% [at 0.35 µM]
15 | Cc1cccc(-c2nc(Cn3nnc(-c4nc(-c5ccc(OC(F)(F)F)cc5)no4)c3C)c(C)o2)c1 | -4.39% [at 0.35 µM]
16 | Cc1oc(-c2cccc(Cl)c2)nc1CSc1nc2c(c(=O)[nH]1)CN(Cc1ccccc1)CC2 | 20.2% [at 0.35 µM]
17 | CCCc1cc(C2CCCN2C(=O)c2cc(C(F)(F)F)nn2C)no1 (centres undefined) | 13.3% [at 0.16 µM]
18 | Clc1ccccc1CSc1nc(NCCc2ccccc2)c2ccccc2n1 | 13.2% [at 5 µM]
19 | COc1ccc(CNc2nc(SCc3ccccc3F)nc3ccccc23)cc1 | 8.85% [at 0.68 µM]
20 | Clc1ccc(CNc2nc(SCc3ccccc3Cl)nc3ccccc23)cc1 | -19% [at 10 µM]
21 | Fc1ccccc1CSc1nc(NCc2ccco2)c2ccccc2n1 | 15% [at 2.6 µM]
22 | Cc1nc(N2CCOCC2)nc2c1CCN(C(=O)C1CC1)CC2 | 58.7%
23 | Clc1ccc(-n2ncc3c(NC4CCCCCCCCCCC4)ncnc32)cc1 | -21.9% [at 10 µM]
24 | COC(=O)CC(=O)Nc1ccc(-c2nc(-c3ccc(C)cc3C)co2)cc1 | 87.6%
25 | COc1ccccc1NC(=O)Nc1ccc(-c2nc(-c3ccc(C)cc3)co2)cc1 | -11.4% [at 0.35 µM]

Row | Structure (SMILES) | max activity
26 | Cc1ccccc1C(=O)Nc1ccc(-c2nc(-c3ccccc3)co2)cc1 | 95.8% [at 10 µM]
27 | Cc1ccc(-c2coc(-c3ccc(NC(=O)c4ccccc4C)cc3)n2)cc1 | 104%
28 | COc1cc(C(=O)Nc2ccc(-c3nc(-c4ccccc4)co3)cc2)cc(OC)c1OC | -19.1% [at 0.16 µM]
29 | Cc1cc(C)c2c(=O)n(Cc3nc(-c4ccccc4Cl)oc3C)c(=O)n(-c3ccccc3)c2n1 | -23.7% [at 10 µM]
30 | Cc1ccc(-c2coc(-c3ccc(NC(=O)Nc4cccc(F)c4)cc3)n2)cc1 | -17.7% [at 0.35 µM]
31 | Cc1ccc(S(=O)(=O)Nc2ccc(-c3nc(-c4ccc(C)c(C)c4)co3)cc2)cc1 | 33.8% [at 10 µM]
32 | Cc1oc(-c2cccc(Cl)c2)nc1Cn1nnc(-c2nc(-c3cccnc3)no2)c1C | 8.12% [at 10 µM]
33 | C/C=C/c1ccc(C2[C@H]3CNC[C@@H]2N3Cc2cc(F)ccc2F)cc1 (some centres undefined) | 24.5% [at 10 µM]
34 | COCCCN=C(Nc1ccc(C(=O)O)cc1)N1CCN(c2ncnc3ccccc23)CC1 | 14.9%
35 | Cc1ccc(-n2ncc3c(NCCCN4CCCC4=O)ncnc32)c(C)c1 | 50%
36 | Clc1ccc(-n2ncc3c(NCCc4ccccc4)ncnc32)cc1 | 36%
37 | Cc1cccc(-n2ncc3c(NCCc4ccccc4)ncnc32)c1 | -21.4% [at 0.35 µM]
38 | CCc1ccccc1Nc1ncnc2c1cnn2-c1cccc(C)c1 | 24.1% [at 10 µM]
39 | COc1ccc(CCNc2ncnc3c2cnn3-c2cccc(C)c2)cc1OC | 11.8% [at 1.35 µM]
40 | C=CCNc1ncnc2c1cnn2-c1ccc(C)cc1C | 27.6% [at 5 µM]
41 | Cc1cccc(-n2ncc3c(NCCCn4ccnc4)ncnc32)c1 | 38.7% [at 5 µM]
42 | Clc1cccc(CNc2ncnc3c2cnn3-c2ccccc2)c1 | 95.5% [at 10 µM]
43 | Cc1cccc(Nc2ncnc3c2cnn3-c2ccc(C)cc2C)c1 | -13.4% [at 10 µM]
44 | COC(=O)CC(=O)Nc1ccc(-c2nc(-c3ccccc3)co2)cc1 | 102%
45 | COc1ccc(NC(=O)Nc2ccc(-c3nc(-c4ccccc4)co3)cc2)cc1Cl | 10%
46 | NC(=O)CN1CCOCCOCCN(CC(N)=O)CCOCC1 | 36.3% [at 10 µM]
47 | COc1ccc(-c2nc3c(s2)CN(C(=O)Nc2ccccc2C)CC3)cc1OC | -11.5% [at 0.35 µM]
48 | C/C=C/c1ccc(C2[C@H]3CNC[C@@H]2N3Cc2ccc3c(c2)OCO3)cc1 (some centres undefined) | 24%
49 | Cc1ccc(S(=O)(=O)N2[C@@H]3CNC[C@H]2C3c2ccc(/C=C/c3ccccc3)cc2)cc1 (some centres undefined) | 32.9% [at 10 µM]
